Laboratory results reported in ChEMBL document CHEMBL3988442, “University of Dundee, Small-Polar-MMV Screening Library” (2021).
For some assays here: Results with a measured potency or affinity are listed apart.

Tests used:
Design in all cases: scale not given: direction of the effect not stated beside the values
[1] = target: Protein translocase subunit SecA (Escherichia coli (strain K12)) (UniProt P10408); assay: Assay to Identify E. coli SecA ATPase Inhibitors; assay type: functional; details: 30 µM
Chain of Protein translocase subunit SecA (Escherichia coli (strain K12)) (P10408 whole entry): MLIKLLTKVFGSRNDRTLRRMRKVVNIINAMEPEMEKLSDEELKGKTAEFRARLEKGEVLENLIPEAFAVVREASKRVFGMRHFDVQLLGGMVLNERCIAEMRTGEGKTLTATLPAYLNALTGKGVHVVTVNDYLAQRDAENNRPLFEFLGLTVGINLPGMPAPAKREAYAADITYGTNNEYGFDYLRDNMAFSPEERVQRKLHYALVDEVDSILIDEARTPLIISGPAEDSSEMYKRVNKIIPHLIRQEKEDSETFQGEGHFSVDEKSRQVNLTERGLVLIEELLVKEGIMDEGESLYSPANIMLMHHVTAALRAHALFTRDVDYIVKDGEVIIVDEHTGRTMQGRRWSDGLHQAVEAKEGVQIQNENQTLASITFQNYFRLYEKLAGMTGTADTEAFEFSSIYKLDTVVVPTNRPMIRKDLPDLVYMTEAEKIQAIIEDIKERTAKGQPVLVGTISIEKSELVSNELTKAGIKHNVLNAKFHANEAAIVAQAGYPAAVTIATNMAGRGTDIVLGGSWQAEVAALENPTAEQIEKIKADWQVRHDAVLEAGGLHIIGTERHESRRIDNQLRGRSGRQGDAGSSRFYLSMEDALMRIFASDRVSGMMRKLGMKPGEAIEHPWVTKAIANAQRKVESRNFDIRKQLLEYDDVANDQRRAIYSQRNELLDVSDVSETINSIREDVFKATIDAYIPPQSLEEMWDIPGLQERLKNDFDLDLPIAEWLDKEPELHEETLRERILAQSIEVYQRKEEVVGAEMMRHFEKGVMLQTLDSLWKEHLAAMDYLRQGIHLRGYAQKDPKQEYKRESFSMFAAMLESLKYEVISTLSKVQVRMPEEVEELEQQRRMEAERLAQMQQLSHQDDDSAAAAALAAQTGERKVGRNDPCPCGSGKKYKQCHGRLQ

[2] = target: T1, Ubiquitin-activating enzyme e1, putative (Leishmania donovani (strain BPK282A1)) (UniProt E9BSI1); assay: Leishmania donovani Ubiquitin Activating Enzyme (LdE1); assay type: functional; details: 30 µM
T1 sequence (whole entry): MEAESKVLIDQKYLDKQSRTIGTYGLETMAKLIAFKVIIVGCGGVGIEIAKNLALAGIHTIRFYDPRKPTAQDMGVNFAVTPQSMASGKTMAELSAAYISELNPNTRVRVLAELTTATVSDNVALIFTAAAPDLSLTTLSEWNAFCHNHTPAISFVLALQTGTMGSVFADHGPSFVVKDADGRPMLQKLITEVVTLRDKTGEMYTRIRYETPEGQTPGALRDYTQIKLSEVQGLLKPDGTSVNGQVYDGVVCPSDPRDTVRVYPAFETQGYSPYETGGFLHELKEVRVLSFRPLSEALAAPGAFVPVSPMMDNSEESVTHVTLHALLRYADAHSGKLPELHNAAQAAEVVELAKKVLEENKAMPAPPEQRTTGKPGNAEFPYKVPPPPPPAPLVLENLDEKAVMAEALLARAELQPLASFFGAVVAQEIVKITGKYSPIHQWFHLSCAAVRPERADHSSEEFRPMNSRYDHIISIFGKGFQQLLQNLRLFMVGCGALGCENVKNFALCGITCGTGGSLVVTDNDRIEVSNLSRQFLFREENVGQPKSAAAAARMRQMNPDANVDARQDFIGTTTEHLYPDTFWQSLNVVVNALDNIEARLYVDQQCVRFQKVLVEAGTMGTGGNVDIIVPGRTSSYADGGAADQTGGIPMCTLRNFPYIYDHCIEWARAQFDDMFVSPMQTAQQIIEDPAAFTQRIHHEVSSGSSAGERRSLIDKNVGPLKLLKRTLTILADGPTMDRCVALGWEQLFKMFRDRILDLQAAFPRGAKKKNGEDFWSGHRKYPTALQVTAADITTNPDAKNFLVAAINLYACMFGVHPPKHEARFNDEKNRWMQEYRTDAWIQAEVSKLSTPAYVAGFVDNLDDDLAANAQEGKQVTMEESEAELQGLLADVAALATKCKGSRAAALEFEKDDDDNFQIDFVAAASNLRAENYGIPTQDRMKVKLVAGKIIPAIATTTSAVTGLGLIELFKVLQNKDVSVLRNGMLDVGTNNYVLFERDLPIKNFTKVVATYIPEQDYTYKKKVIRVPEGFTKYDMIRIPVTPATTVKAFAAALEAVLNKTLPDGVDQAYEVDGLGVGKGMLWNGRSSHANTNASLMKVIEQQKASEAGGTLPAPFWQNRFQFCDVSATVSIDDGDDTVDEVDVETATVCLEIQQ

[3] = target: AMP-activated protein kinase, AMPK (Homo sapiens) (UniProt P54646+O43741+P54619+Q9UGJ0+Q9Y478+Q13131+Q9UGI9); assay: AMP-dependent Kinase enzyme assay. An in vitro enzyme assay that detects ADP turnover that is directly proportional to AMPK activity. This uses naive AMPK that is activated during the assay with MK-8722; assay type: functional; details: 30 µM
[4] = target: Sialic acid-binding Ig-like lectin 9 (Homo sapiens) (UniProt Q9Y336); assay: Hs-Siglec9 ALPHAscreen SOP 20170721; details: 10 µM
Chain of Sialic acid-binding Ig-like lectin 9 (Homo sapiens) (Q9Y336 whole entry): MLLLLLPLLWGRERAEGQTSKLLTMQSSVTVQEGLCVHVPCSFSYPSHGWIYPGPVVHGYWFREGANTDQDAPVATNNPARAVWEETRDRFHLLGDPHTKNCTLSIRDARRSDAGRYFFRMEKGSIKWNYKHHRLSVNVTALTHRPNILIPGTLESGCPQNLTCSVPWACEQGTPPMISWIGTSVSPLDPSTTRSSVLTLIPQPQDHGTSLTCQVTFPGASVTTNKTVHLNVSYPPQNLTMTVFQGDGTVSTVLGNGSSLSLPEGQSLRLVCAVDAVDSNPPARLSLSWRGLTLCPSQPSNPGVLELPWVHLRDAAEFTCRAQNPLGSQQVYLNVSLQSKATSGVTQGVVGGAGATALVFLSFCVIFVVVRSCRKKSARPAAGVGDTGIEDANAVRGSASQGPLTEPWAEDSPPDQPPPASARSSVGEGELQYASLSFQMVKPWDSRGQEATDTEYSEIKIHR

Trypanosoma cruzi = assay: Trypanosoma cruzi phosphomannomutase and mannose-1-phosphate guanylyltransferase assay; assay type: functional; details: 10 µM
[5] = target: T2, Arginase-2, mitochondrial (Homo sapiens) (UniProt P78540); assay: in vitro enzyme assay to detect the production of urea directly proportional to the activity of Arginase II; assay type: functional; details: 33.3 µM; note: in the data most compounds retested in dose-response had high values
T2 sequence (whole entry): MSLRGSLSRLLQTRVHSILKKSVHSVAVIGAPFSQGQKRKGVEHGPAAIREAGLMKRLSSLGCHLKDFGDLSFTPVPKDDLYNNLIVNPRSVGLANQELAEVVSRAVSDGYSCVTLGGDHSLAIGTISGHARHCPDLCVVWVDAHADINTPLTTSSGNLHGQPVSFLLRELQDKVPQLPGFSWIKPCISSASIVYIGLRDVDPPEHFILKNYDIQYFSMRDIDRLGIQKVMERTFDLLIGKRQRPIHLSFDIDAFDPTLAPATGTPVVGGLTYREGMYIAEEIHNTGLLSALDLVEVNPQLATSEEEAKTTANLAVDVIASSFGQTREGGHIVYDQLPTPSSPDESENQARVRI

[6] = target: T3, Proteasome subunit beta (Trypanosoma cruzi) (UniProt O96673); assay: Trypanosoma cruzi proteasome chymotrypsin-like activity (TcProtChymo) assay.; note: in the data most compounds retested in dose-response had high values; assay type: functional; details: 9.37 µM
T3 sequence (whole entry): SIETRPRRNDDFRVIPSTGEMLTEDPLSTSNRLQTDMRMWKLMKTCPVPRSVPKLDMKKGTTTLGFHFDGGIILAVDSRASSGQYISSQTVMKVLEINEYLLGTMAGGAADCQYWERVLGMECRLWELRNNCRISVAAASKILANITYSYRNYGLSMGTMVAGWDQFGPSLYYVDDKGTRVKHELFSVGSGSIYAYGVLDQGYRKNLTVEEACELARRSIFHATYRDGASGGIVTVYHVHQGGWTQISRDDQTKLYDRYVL

Homo sapiens = species: Homo sapiens; assay: To identify inhibition of the IFN signalling (Jak-Stat) pathway via expression of an eGFP reporter gene under the control of an IFN-stimulated response element (ISRE) containing MxA promoter.; assay type: functional; details: 30 µM
[7] = target: T4, Tyrosyl-tRNA synthetase, putative (Trypanosoma cruzi (strain CL Brener)) (UniProt Q4DSP6); assay: Trypanosoma cruzi tyrosyl tRNA synthetase (TcYRS) _High Tyrosine SOP; assay type: functional; details: 30 µM; note: in the data most compounds retested in dose-response had high values
T4 sequence (whole entry): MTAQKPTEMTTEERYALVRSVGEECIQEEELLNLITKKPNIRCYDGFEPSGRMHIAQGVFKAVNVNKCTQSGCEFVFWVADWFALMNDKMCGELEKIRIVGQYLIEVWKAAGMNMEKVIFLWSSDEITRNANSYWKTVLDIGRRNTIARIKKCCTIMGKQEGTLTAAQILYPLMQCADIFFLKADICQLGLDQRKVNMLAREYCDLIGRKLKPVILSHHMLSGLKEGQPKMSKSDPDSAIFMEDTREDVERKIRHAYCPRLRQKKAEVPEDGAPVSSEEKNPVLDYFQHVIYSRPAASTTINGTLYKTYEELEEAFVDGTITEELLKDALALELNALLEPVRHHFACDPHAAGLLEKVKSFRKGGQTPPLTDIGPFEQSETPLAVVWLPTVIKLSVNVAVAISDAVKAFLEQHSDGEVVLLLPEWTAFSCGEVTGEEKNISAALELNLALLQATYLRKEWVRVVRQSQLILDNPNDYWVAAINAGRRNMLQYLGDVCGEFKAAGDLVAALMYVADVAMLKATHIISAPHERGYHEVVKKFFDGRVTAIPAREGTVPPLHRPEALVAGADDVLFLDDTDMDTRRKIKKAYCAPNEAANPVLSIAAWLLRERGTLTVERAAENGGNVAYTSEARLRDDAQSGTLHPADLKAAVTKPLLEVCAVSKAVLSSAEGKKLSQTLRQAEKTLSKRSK

[8] = target: T4, Tyrosyl-tRNA synthetase, putative (Trypanosoma cruzi (strain CL Brener)); assay: Trypanosoma cruzi tyrosyl tRNA synthetase (TcYRS) SOP; assay type: functional; details: 30 µM
[9] = target: Chromo domain-containing protein 1 (Saccharomyces cerevisiae (strain ATCC 204508 / S288c) (Baker's yeast)) (UniProt P32657); assay: ScCHD-1 Enzyme Inhibition Assay; assay type: functional; details: 30 µM; note: in the data most compounds retested in dose-response had high values
Chain of Chromo domain-containing protein 1 (Saccharomyces cerevisiae (strain ATCC 204508 / S288c) (Baker's yeast)) (P32657 whole entry, the tested form may be a part): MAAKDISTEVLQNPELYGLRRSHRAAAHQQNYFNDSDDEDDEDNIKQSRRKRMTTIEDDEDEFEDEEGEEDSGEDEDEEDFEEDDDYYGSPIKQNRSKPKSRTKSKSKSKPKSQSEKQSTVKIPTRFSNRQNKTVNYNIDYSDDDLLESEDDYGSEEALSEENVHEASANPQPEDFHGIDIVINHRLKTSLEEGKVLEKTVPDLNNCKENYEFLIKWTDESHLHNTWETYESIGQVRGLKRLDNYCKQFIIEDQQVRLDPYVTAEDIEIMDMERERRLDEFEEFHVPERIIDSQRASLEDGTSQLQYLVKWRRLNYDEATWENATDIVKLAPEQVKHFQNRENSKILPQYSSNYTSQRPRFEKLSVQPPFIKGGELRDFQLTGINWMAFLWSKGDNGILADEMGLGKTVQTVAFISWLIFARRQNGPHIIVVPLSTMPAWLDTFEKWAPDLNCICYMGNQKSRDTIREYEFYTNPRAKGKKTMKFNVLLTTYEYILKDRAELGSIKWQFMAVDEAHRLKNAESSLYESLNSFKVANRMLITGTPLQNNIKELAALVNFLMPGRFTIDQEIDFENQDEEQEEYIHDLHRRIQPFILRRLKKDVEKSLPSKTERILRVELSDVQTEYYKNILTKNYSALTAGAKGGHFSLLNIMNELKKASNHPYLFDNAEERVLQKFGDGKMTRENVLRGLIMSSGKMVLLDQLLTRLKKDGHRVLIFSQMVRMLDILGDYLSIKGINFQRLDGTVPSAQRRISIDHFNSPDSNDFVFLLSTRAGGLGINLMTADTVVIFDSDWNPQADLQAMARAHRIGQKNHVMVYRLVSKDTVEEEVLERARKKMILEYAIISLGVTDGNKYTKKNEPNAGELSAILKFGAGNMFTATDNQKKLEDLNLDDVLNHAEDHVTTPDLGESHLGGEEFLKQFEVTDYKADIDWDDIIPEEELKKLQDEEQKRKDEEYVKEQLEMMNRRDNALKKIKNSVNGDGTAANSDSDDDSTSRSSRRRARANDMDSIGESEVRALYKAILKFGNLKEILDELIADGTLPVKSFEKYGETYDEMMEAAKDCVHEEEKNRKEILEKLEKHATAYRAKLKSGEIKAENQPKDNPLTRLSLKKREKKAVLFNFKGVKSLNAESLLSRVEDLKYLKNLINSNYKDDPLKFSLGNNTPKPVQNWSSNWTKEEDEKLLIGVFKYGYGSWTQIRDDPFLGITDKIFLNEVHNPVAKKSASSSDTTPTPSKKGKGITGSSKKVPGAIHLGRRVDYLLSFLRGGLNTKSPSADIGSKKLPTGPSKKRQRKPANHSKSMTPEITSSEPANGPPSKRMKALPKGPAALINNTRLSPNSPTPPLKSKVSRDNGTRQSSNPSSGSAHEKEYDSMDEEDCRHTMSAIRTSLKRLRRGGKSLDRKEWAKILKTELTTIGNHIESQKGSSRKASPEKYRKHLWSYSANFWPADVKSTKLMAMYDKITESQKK

| SMILES | Percent Effect [1] [%] | Percent Effect [2] [%] | Percent Effect [3] [%] | Percent Effect [4] [%] | Percent Effect (Trypanosoma cruzi) [%] | Percent Effect [5] [%] | Percent Effect [6] [%] | Percent Effect (Homo sapiens) [%] | Percent Effect [7] [%] | Percent Effect [8] [%] | Percent Effect [9] [%] |
| --- | --- | --- | --- | --- | --- | --- | --- | --- | --- | --- | --- |
| CNC(=O)Cc1ccc(NC(=O)NC(C)C(C)C)cc1 (configuration not stated) | -2.02 | 10.5 | 3.68 | 1.41 | 1.66 | 0 | 8.53 | -8.18 | 4.25 | 15.6 | -3.23 |
| Cc1noc2ncc(C(=O)N(CC3CCOC3)C3CC3)cc12 (configuration not stated) | -0.0275 | 7.89 | -3.99 | 3.92 | -9.59 | 3.45 | 7.69 | 24.4 | 0.49 | 4.88 | -5.66 |
| NC(=O)COc1cccc(C(=O)N2CCCC(n3ccnc3)C2)c1 (configuration not stated) | -0.383 | 0 | -5.3 | 11.8 | 6.41 | 0.554 | -4.67 | -2.06 | 1.98 | 11 | 2.43 |
| Cc1cccc(-n2cc(C(=O)N3CCCC(n4cccn4)C3)nn2)c1 (configuration not stated) | -6.43 | 23.4 | -0.0164 | -1.49 | 5.78 | -2.74 | 27.4 | 4.51 | 6.67 | 25.9 | -14.2 |
| COc1ccc(OCc2cc(C(=O)N3CCN[C@H](C)C3)n[nH]2)c(Cl)c1 | -0.706 | 5.41 | 0.0243 | -0.0327 | -4.63 | 2.86 | 14.5 | 5.15 | 2.65 | 9.76 | -3.55 |
| Cc1csc(N2CCCN(Cc3noc(C)n3)CC2)n1 | -2.54 | 3.8 | -4.18 | 0.549 | 2.36 | -7.1 | 15.9 | 11.2 | 5.21 | 7.59 | -16 |
| CCn1ncc2c1C(COCC1CC1)CN(S(=O)(=O)N(C)C)C2 (configuration not stated) | 0.0926 | 19.2 | -8.78 | 10.2 | 2.78 | -0.798 | 10.4 | 9.33 | 9.38 | 18.5 | -8.61 |
| COCCn1ccc2cc(NC(C)=O)ccc21 | -8.18 | 23.7 | -9.22 | 7.23 | 1.46 | -9.47 | 16.4 | -6.07 | 4.25 | 10.4 | -9.21 |
| Cc1nc(C)n(CC2CCCCN2CCC(=O)Nc2cc(C)on2)n1 (configuration not stated) | -3.16 | 6.33 | 3.99 | 1.14 | -1.13 | -0.645 | 11 | 5.13 | -7.29 | 12.7 | -9.87 |
| CCOC(=O)[C@]12CCCN(Cc3ccco3)C[C@H]1CN(CCN(C)C)C2 | -2.71 | 7.79 | 3.96 | 8.64 | -0.888 | -0.645 | 14.4 | 2.34 | 1.06 | 8.97 | -6.8 |
| Cn1ncc2c(=O)[nH]c(CN(Cc3ccco3)C3CCCC3)nc21 | -5.65 | 23.4 | -6.78 | 6.27 | 2.81 | -1.42 | 14.7 | 6.82 | 2.91 | 24.4 | -9.65 |
| CCOc1cccc(CNC(=O)NCC(O)c2cccc(F)c2)c1 (configuration not stated) | -5.26 | 16.2 | -2 | 22.6 | 5.75 | -6.01 | -1.44 | 29.2 | 7.39 | 23.5 | -11.2 |
| CC(=O)N1CCN(C(=O)CCCc2nc(C(C)C)no2)CC1 | -1.74 | 15.2 | 2.62 | -11.8 | -10.1 | 4.56 | 8.44 | 37.4 | -0.493 | -1.27 | -5.47 |
| COc1ncccc1CN1Cc2nnn(C)c2C(COCC2CC2)C1 (configuration not stated) | -1.6 | 7.79 | 4.07 | -3.49 | -5.62 | 3.23 | 1.92 | 2.8 | 4.23 | 14.1 | -4.09 |
| CN(CCNC(=O)Nc1ccncc1)C1CCCCC1 | -4.37 | 21.6 | -4.55 | 6.96 | 8.21 | -0.401 | 16.6 | 8.26 | 5.42 | 23.5 | -11 |
| Cc1nc(C)n(CC2CCCN2CC(=O)Nc2ccnn2C(C)C)n1 (configuration not stated) | 3.15 | 18.4 | 16 | -8.63 | -8.31 | 2.16 | 14 | 1.93 | 5.42 | 16.1 | -6.21 |
| COc1cc(C)c(CN2CCC3(CC2)C(C(=O)O)CC(=O)N3C)cc1C (configuration not stated) | -0.465 | 16 | -9.44 | 6.22 | 0.682 | 6.77 | 10.3 | 22.7 | 3.83 | 18.5 | -3.84 |
| COCCNc1ccc(CNC(=O)Nc2cn[nH]c2)cc1 | -0.0653 | 20.2 | -7.85 | 0.901 | -10.5 | 3.42 | 1.06 | 20.9 | 3.45 | 11.4 | -5.01 |
| Cn1cc(CN2CC[C@@H]3[C@@H](CCC(=O)N3CCc3c[nH]cn3)C2)cn1 | -4.59 | 5.48 | -4.95 | 7.16 | 7.14 | -4.79 | 5.05 | -5.47 | 1.04 | 6.17 | -0.897 |
| CCc1ccccc1-n1nnc(C(=O)O)c1-c1ccccn1 | -2.26 | 13.2 | 1.03 | -0.0352 | 1.85 | 1.18 | 23.5 | -17.6 | 4.25 | 13 | -6.21 |
| CCC(=O)N1Cc2nccn2CC(CN(C)Cc2cccnc2)C1 (configuration not stated) | -1.64 | 13.3 | 10.6 | -7.3 | -4.72 | 1.17 | 7.49 | -7.96 | 4.25 | 8.97 | -6.9 |
| Cc1noc(C(C)C)c1C(=O)NCc1cccc(N(C)C)c1 | -7.07 | 18.2 | -6.12 | -1.43 | -6.74 | -2.49 | 8.28 | 33 | 4.85 | 9.76 | -8 |
